According to PubChem BioAssay AID1159580 (chemical genetic matrix, 2015):
Several values for one entry are separate records, joined by “and”; a condition that tells them apart may be missing. Equal entries are not always repeated. Out of some 5,500 compounds screened, about 2,000 (36%) were called active. Roughly 18% stayed inconclusive and do not appear here. Rule as the data show it: active = normalized growth mostly below about 0.91 (no sharp cut-off); inconclusive = no clear call, values can overlap the other calls; inactive = mostly above about 0.92. The list shows a part of the results.

Experiment: chemical genetic growth profiling, strain panel (AID 1159580);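 also: tested at 20 µM; growth read once vehicle control cultures reached saturation at 30 °C; 1 = growth at the plate median or of vehicle wells; lower values mean less growth of the strain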
Conditions: growth OD
[1] = S. cerevisiae deletion strains, locus YAL013W, strain DEP1, stronger effect = lower value
[2] = S. cerevisiae deletion strains, locus YBR229C, strain ROT2, stronger effect = lower value
[3] = S. cerevisiae deletion strains, locus YDL101C, strain DUN1, stronger effect = lower value
[4] = S. cerevisiae deletion strains, locus YDL134C, strain PPH21, stronger effect = lower value
[5] = S. cerevisiae deletion strains, locus YDR150W, strain NUM1, stronger effect = lower value
[6] = S. cerevisiae deletion strains, locus YEL061C, strain CIN8, stronger effect = lower value
[7] = S. cerevisiae deletion strains, locus YGR078C, strain PAC10, stronger effect = lower value
[8] = S. cerevisiae deletion strains, locus YHR030C, strain SLT2, stronger effect = lower value
[9] = S. cerevisiae deletion strains, locus YJR043C, strain POL32, stronger effect = lower value
[10] = S. cerevisiae deletion strains, locus YJR075W, strain HOC1, stronger effect = lower value
[11] = S. cerevisiae deletion strains, locus YKL190W, strain CNB1, stronger effect = lower value
[12] = S. cerevisiae deletion strains, locus YLR039C, strain RIC1, stronger effect = lower value
[13] = S. cerevisiae deletion strains, locus YLR262C, strain YPT6, stronger effect = lower value
[14] = S. cerevisiae deletion strains, locus YNL322C, strain KRE1, stronger effect = lower value
[15] = S. cerevisiae deletion strains, locus YOL006C, strain TOP1, stronger effect = lower value
[16] = S. cerevisiae deletion strains, locus YPL055C, strain LGE1, stronger effect = lower value
[17] = S. cerevisiae deletion strains, locus YPL241C, strain CIN2, stronger effect = lower value
[18] = S. cerevisiae strains, strain wild type, stronger effect = lower value

Measured: normalized growth

Cc1cc(O)c2c(c1)Cc1cccc(O)c1C2=O
active: [6] 0.848 | S. cerevisiae deletion strains, locus YGR229C, strain SMI1, stronger effect = lower value 0.677 | S. cerevisiae deletion strains, locus YIL066C, strain RNR3, stronger effect = lower value 0.717 | S. cerevisiae deletion strains, locus YIR030C, strain dcg1, stronger effect = lower value 1.1 [resistant] | S. cerevisiae deletion strains, locus YJL187C, strain SWE1 (second series), stronger effect = lower value 0.742 | S. cerevisiae deletion strains, locus YKR001C, strain vps1, stronger effect = lower value 0.865 | [12] 0.261 | [13] 0.517 | [15] 0.261 | [16] 0.753 | [18] 0.881
0.573 (active) and 1.05 (inactive): S. cerevisiae deletion strains, locus YJL095W, strain BCK1, stronger effect = lower value
inactive: [1] 0.978 | S. cerevisiae deletion strains, locus YBR021W, strain FUR4, stronger effect = lower value 1.09 | [2] 1.02 | S. cerevisiae deletion strains, locus YCL029C, strain bik1, stronger effect = lower value 1.01 | S. cerevisiae deletion strains, locus YDL035C, strain GPR1, stronger effect = lower value 0.978 | S. cerevisiae deletion strains, locus YDL074C, strain BRE1, stronger effect = lower value 0.832 | [3] 0.951 | [4] 0.992 | S. cerevisiae deletion strains, locus YDL185W, strain tfp1, stronger effect = lower value 1 | S. cerevisiae deletion strains, locus YDL192W, strain arf1, stronger effect = lower value 1.02 | S. cerevisiae deletion strains, locus YDR101C, strain arx1, stronger effect = lower value 1.01 | [5] 1.02 | S. cerevisiae deletion strains, locus YDR162C, strain NBP2, stronger effect = lower value 0.905 | S. cerevisiae deletion strains, locus YDR318W, strain mcm21, stronger effect = lower value 0.982 | S. cerevisiae deletion strains, locus YDR388W, stronger effect = lower value 0.998 | S. cerevisiae deletion strains, locus YDR502C, strain sam2, stronger effect = lower value 1 | S. cerevisiae deletion strains, locus YER110C, stronger effect = lower value 1.01 | S. cerevisiae deletion strains, locus YER155C, strain BEM2, stronger effect = lower value 1.02 | S. cerevisiae deletion strains, locus YER167W, strain BCK2, stronger effect = lower value 0.941 | S. cerevisiae deletion strains, locus YGL078C, strain dbp3, stronger effect = lower value 1.02 | S. cerevisiae deletion strains, locus YGL086W, strain mad1, stronger effect = lower value 0.979 | S. cerevisiae deletion strains, locus YGL248W, strain PDE1, stronger effect = lower value 0.958 | [7] 0.979 | S. cerevisiae deletion strains, locus YGR135W, strain pre9, stronger effect = lower value 1.02 | S. cerevisiae deletion strains, locus YGR252W, strain gcn5, stronger effect = lower value 0.914 | [8] 0.96 and 1.05 | S. cerevisiae deletion strains, locus YHR079C, strain IRE1 (second series), stronger effect = lower value 1.02 | S. cerevisiae deletion strains, locus YHR079C, strain IRE1, stronger effect = lower value 1.04 | S. cerevisiae deletion strains, locus YHR094C, strain hxt1, stronger effect = lower value 1.01 | S. cerevisiae deletion strains, locus YHR129C, strain ARP1, stronger effect = lower value 0.926 | S. cerevisiae deletion strains, locus YHR200W, strain rpn10, stronger effect = lower value 1.05 | S. cerevisiae deletion strains, locus YIL073C, strain SPO22, stronger effect = lower value 0.898 | S. cerevisiae deletion strains, locus YIL125W, strain kgd1, stronger effect = lower value 0.998 | S. cerevisiae deletion strains, locus YJL134W, strain LCB3, stronger effect = lower value 1.01 | S. cerevisiae deletion strains, locus YJL168C, strain set2, stronger effect = lower value 1 | [9] 1.01 | S. cerevisiae deletion strains, locus YJR066W, strain TOR1, stronger effect = lower value 0.938 | [10] 0.971 | S. cerevisiae deletion strains, locus YKL009W, strain mrt4, stronger effect = lower value 1.05 | S. cerevisiae deletion strains, locus YKL068W, stronger effect = lower value 1.02 | S. cerevisiae deletion strains, locus YKL085W, strain MDH1 (second series), stronger effect = lower value 1.03 | S. cerevisiae deletion strains, locus YKL085W, strain MDH1, stronger effect = lower value 1.03 | [11] 0.995 | S. cerevisiae deletion strains, locus YLR058C, strain SHM2, stronger effect = lower value 0.922 | S. cerevisiae deletion strains, locus YLR102C, strain apc9, stronger effect = lower value 1.05 | S. cerevisiae deletion strains, locus YLR113W, strain HOG1, stronger effect = lower value 1.05 | S. cerevisiae deletion strains, locus YLR268W, strain sec22, stronger effect = lower value 0.93 | S. cerevisiae deletion strains, locus YLR330W, strain CHS5, stronger effect = lower value 0.957 | S. cerevisiae deletion strains, locus YLR342W, strain FKS1 (second series), stronger effect = lower value 0.918 | S. cerevisiae deletion strains, locus YLR371W, strain rom2, stronger effect = lower value 1.02 | S. cerevisiae deletion strains, locus YLR418C, strain cdc73, stronger effect = lower value 0.902 | S. cerevisiae deletion strains, locus YML016C, strain PPZ1, stronger effect = lower value 0.999 | S. cerevisiae deletion strains, locus YML032C, strain rad52, stronger effect = lower value 0.906 | S. cerevisiae deletion strains, locus YML124C, strain tub3, stronger effect = lower value 1.03 | S. cerevisiae deletion strains, locus YMR078C, strain ctf18, stronger effect = lower value 0.974 | S. cerevisiae deletion strains, locus YMR223W, strain ubp8, stronger effect = lower value 1.06 | S. cerevisiae deletion strains, locus YMR307W, strain GAS1, stronger effect = lower value 0.874 | S. cerevisiae deletion strains, locus YNL067W, strain RPL9B, stronger effect = lower value 0.932 | S. cerevisiae deletion strains, locus YNL183C, strain NPR1, stronger effect = lower value 0.967 | S. cerevisiae deletion strains, locus YNL233W, strain BNI4, stronger effect = lower value 0.946 | S. cerevisiae deletion strains, locus YNL250W, strain rad50, stronger effect = lower value 0.962 | S. cerevisiae deletion strains, locus YNL271C, strain bni1, stronger effect = lower value 1.01 | S. cerevisiae deletion strains, locus YNL298W, strain CLA4, stronger effect = lower value 0.999 | S. cerevisiae deletion strains, locus YNL307C, strain MCK1, stronger effect = lower value 1 | [14] 0.987 | S. cerevisiae deletion strains, locus YNR052C, strain pop2, stronger effect = lower value 0.949 | S. cerevisiae deletion strains, locus YOL012C, strain htz1 0.675 | S. cerevisiae deletion strains, locus YOL147C, strain pex11, stronger effect = lower value 1.05 | S. cerevisiae deletion strains, locus YOR061W, strain CKA2, stronger effect = lower value 0.995 | S. cerevisiae deletion strains, locus YOR069W, strain VPS5, stronger effect = lower value 0.951 | S. cerevisiae deletion strains, locus YOR136W, strain idh2, stronger effect = lower value 1 | S. cerevisiae deletion strains, locus YOR144C, strain elg1, stronger effect = lower value 1.06 | S. cerevisiae deletion strains, locus YOR184W, strain ser1, stronger effect = lower value 0.984 | S. cerevisiae deletion strains, locus YOR231W, strain MKK1, stronger effect = lower value 1.07 | S. cerevisiae deletion strains, locus YOR316C, strain cot1, stronger effect = lower value 1.06 | [17] 0.982 | S. cerevisiae deletion strains, locus YPL256C, strain CLN2, stronger effect = lower value 1.09 | S. cerevisiae deletion strains, locus YPR119W, strain clb2, stronger effect = lower value 1.05 | S. cerevisiae deletion strains, locus YPR141C, strain kar3, stronger effect = lower value 1.02 | S. cerevisiae deletion strains, locus YPR163C, strain tif3, stronger effect = lower value 0.982 | S. cerevisiae deletion strains, locus YPR167C, strain met16, stronger effect = lower value 1.06 | S. cerevisiae deletion strains, strain wtn01, stronger effect = lower value 0.997

CC(C)(C)c1nccc(-c2nn(-c3ccc(F)cc3)ccc2=O)n1
inactive: [1] 0.991 | [2] 0.988 | S. cerevisiae deletion strains, locus YCL061C, strain MRC1, stronger effect = lower value 1.02 | [3] 1.03 | [4] 0.994 | [5] 0.9 | [6] 1.01 | [7] 1.01 | [8] 1.02 | S. cerevisiae deletion strains, locus YHR087W, strain rtc3, stronger effect = lower value 0.985 | S. cerevisiae deletion strains, locus YJL187C, strain SWE1, stronger effect = lower value 1.03 | [9] 1 | [10] 1.03 | [11] 1.01 | [12] 0.99 | S. cerevisiae deletion strains, locus YLR058C, strain SHM2 (second series), stronger effect = lower value 1 | S. cerevisiae deletion strains, locus YLR085C, strain ARP6, stronger effect = lower value 1.15 | [13] 0.974 | S. cerevisiae deletion strains, locus YML094W, strain GIM5, stronger effect = lower value 1 | S. cerevisiae deletion strains, locus YMR219W, strain ESC1, stronger effect = lower value 1 | S. cerevisiae deletion strains, locus YMR263W, strain SAP30, stronger effect = lower value 0.995 | S. cerevisiae deletion strains, locus YNL153C, strain GIM3, stronger effect = lower value 1.02 | S. cerevisiae deletion strains, locus YNL298W, strain CLA4 (second series), stronger effect = lower value 1.03 | [14] 1 | S. cerevisiae deletion strains, locus YNR030W, strain Alg12, stronger effect = lower value 0.999 | [15] 1.09 | [16] 0.949 | [17] 1.04 | S. cerevisiae deletion strains, locus YPR135W, strain CTF4, stronger effect = lower value 0.869 | [18] 0.99
